Measurements taken from PubChem BioAssay AID488890 (Southern Research Specialized Biocontainment Screening …, 2010).
Hit rate of the full screen: of about 320,000 compounds, about 1,300 (0.41%) were called active. Roughly 3% stayed inconclusive and do not appear here. The rule behind the calls is not given here. These entries were drawn from the full list. Potency and affinity values are given separately.

Assay: growth inhibition of non-replicating M. tuberculosis (AID 488890);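 note: plate controls were DMSO cells for no effect and high antibiotic wells for full effect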
Details: Mycobacterium tuberculosis non-replicating, at 25 µM, stronger effect = higher value
In the case of `CC(=O)Oc1ccc(S(=O)(=O)c2ccc(OC(C)=O)cc2)cc1`, the inhibition is reported as -5.93%.
In the case of `Cc1ccc(S(=O)(=O)Nc2ccc3c(c2)C(=O)N([C@H](C)CO)C[C@H](C)[C@@H](CN(C)C(=O)Nc2ccc(C(F)(F)F)cc2)O3)cc1`, the inhibition is reported as 46.2%.
In the case of `COc1cccc(-c2nn(-c3ccccc3)cc2CN(C)Cc2ccno2)c1`, the inhibition is reported as 2.32%.
For `S=c1[nH]nc(Cc2ccc(Cl)cc2)n1-c1ccc2c(c1)OCCO2`, the inhibition was -2%.
`O=C(Nc1ccc(S(=O)(=O)Nc2nccs2)cc1)C1CCCCC1` showed an inhibition of 60.2%.
`O=C(NC(=S)Nc1ccc(S(=O)(=O)Nc2nccs2)cc1)C1CC1` showed an inhibition of 23.6%.
Compound `Cc1ccc(C(=O)NC(=S)NNC(=O)CC#N)cc1` has an inhibition of 39.8%.
`Cc1ccc(C(=O)NNC(=O)c2ccc(C)cc2)cc1` gave an inhibition of -1.12%.
Work on `Cc1cc(C(=O)N2CCN(c3ncccn3)CC2)nn1C` yielded an inhibition of -1.81%.
For `COc1cccc(/C=C/C(=O)OCCN2C(=O)c3ccccc3C2=O)c1`, the inhibition was 24.5%.
`CC1(C)C(=O)OC(c2cccc([N+](=O)[O-])c2)C2(CCCCC2)C1=O` (configuration not stated) gave an inhibition of 12.6%.
In the case of `COc1ccc(C2(CNC(=O)c3ccccc3)CCOCC2)cc1`, the inhibition is reported as -1.08%.
Compound `CC(=O)c1ccc(NC(=O)c2ccccc2-c2ccccc2C(=O)O)cc1` has an inhibition of 78.9%.
Compound `COC(=O)c1ccc(NC(=O)c2ccccc2-c2ccccc2C(=O)O)cc1` has an inhibition of 65.6%.
With `COC(=O)C[C@H](NC(=O)Cn1cnc2c(SC)nc(N)nc21)C(=O)OC` the inhibition was -10.4%.
Work on `CC(=O)c1ccc(NC(=O)CNC2CCCCC2)cc1` yielded an inhibition of -1.52%.
In the case of `Cc1c(N=c2c(=O)c3ccccc3c2=O)c(=O)n(-c2ccccc2)n1C`, the inhibition is reported as -4.23%.
For `CCC/C(O)=C1\C(=O)CC(C)(C)CC1=Nc1ccccc1O`, the inhibition was 2.5%.
`CC1c2[nH]c3ccccc3c2C[C@H]2C(=O)N(CCCN(C)C)CC(=O)N12` (some centres not stated) gave an inhibition of -5.98%.
With `Cc1ccc(C(=O)Nc2ccc(NC(=O)c3ccc(C)o3)cc2)o1` the inhibition was 0.92%.
`Cc1ccc(C(=O)CCNc2ccccc2)o1` showed an inhibition of -1.75%.
In the case of `Cc1ccc(NC(=O)COC(=O)c2cc(=O)c3ccccc3o2)c(Br)c1`, the inhibition is reported as 6.59%.
For `CCN1C(=O)C(=Cc2cc(C)n(C3CC3)c2C)C(=O)N(CC)C1=S`, the inhibition was 69.5%.
For `Cc1cc(/C=C2\SC(=S)NC2=O)c(C)n1C1CC1`, the inhibition was 43.8%.
`CCCS(=O)(=O)C/C(N)=N/OC(=O)c1ccc(Cl)cc1` showed an inhibition of 3.52%.
`COc1ccc(NC(=O)CN(C)CC(=O)Nc2ccccc2SC)cc1` gave an inhibition of -4.75%.
`CCOCC(=O)Nc1nc2ccc(OCC)cc2s1` showed an inhibition of 80%.
For `Cc1csc(NC(=O)c2cnccn2)n1`, the inhibition was 16.7%.
In the case of `O=C(Nc1nc2c(F)cc(F)cc2s1)c1ccco1`, the inhibition is reported as 36.2%.
`O=C(NNc1nc2c(F)cc(F)cc2s1)c1ccccc1` showed an inhibition of -1.93%.
`COCC(=O)Nc1nc2ccc(C)cc2s1` showed an inhibition of 49%.
For `Cc1ccc(C)c(-c2csc(NC(=O)c3c(C)noc3C)n2)c1`, the inhibition was -15%.
Work on `Cc1onc(-c2ccccc2)c1C(=O)Nc1nc(-c2cc(F)ccc2F)cs1` yielded an inhibition of -10.6%.
`O=C(Nc1nc(-c2cc(F)ccc2F)cs1)C1=COCCO1` showed an inhibition of 22.8%.
In the case of `CC(C)Cc1ccc(CN2CCCC(NC(=O)CCN3CCOCC3)C2)cc1` (configuration not stated), the inhibition is reported as 34.5%.
With `CCS(=O)(=O)N1CCC(C(=O)Oc2ccc(C(=O)OC)cc2)CC1` the inhibition was 4.94%.
Work on `O=C(Nc1nc2ccc(F)cc2s1)Oc1ccccc1` yielded an inhibition of 6.26%.
Work on `Cc1ccc2nc(NC(=O)COC(=O)c3ccccn3)sc2c1` yielded an inhibition of 76.5%.
`Cc1cnc(NC(=O)c2ccncc2)s1` showed an inhibition of -17.1%.
With `Cc1ccc2nc(NC(=O)c3ccccc3F)sc2c1` the inhibition was 2.6%.
With `O=C(Nc1nc2ccc(F)cc2s1)c1cccs1` the inhibition was 33.5%.
In the case of `CSc1ncccc1C(=O)Nc1ncc(C)s1`, the inhibition is reported as 13.3%.
`CCc1ccc(C(=O)NNc2cc(Cl)cc(Cl)c2)cc1` showed an inhibition of 67.2%.
In the case of `CN(C)c1ccc(NC(=O)CCCCCn2nnc3ccccc3c2=O)cc1`, the inhibition is reported as 2.13%.
With `O=[N+]([O-])c1cccc(-c2nnc(-c3ccccc3F)o2)c1` the inhibition was 35.9%.
Work on `O=[N+]([O-])c1cccc(-c2nnc(-c3ccccc3)o2)c1` yielded an inhibition of 75.3%.
For `Cc1ccc(C(=O)Nc2ccc(C(=O)N/N=C/c3ccc(C)o3)cc2)cc1`, the inhibition was 9.26%.
Compound `Cc1cccc(NC(=O)CCNS(=O)(=O)c2ccc(Cl)cc2)c1` has an inhibition of -5.22%.
Compound `CCOC(=O)C1(Cc2ccc(OC)cc2)CCN(C(=O)CN2CCOC2=O)CC1` has an inhibition of -7.21%.
`CN(C)S(=O)(=O)c1ccc(C(=O)OCCc2ccccc2)cc1` showed an inhibition of 42.9%.
`CN(C)S(=O)(=O)c1ccc(Oc2ccccc2)cc1` gave an inhibition of 27.6%.
Work on `COc1cc(/C=N/Nc2ccc(Cl)c(C(=O)O)c2)ccc1OC(=O)c1ccc(F)cc1` yielded an inhibition of 52.6%.
`O=C(NC(NNc1ccc([N+](=O)[O-])cc1)(C(F)(F)F)C(F)(F)F)c1ccc(F)cc1` gave an inhibition of 29.8%.
`O=C(N/N=C1\CCCc2c1[nH]c1ccc([N+](=O)[O-])cc21)c1ccncc1` gave an inhibition of -12.5%.
Compound `O=C(NN=C1CCCCCC1)c1ccncc1` has an inhibition of 70.4%.
Work on `CC(C)c1ccc2[nH]c3c(c2c1)CCCC3=O` yielded an inhibition of 6.88%.
`Nc1ccc(C(=O)N/N=C2\CCCc3c2[nH]c2ccccc32)cc1` gave an inhibition of 19.8%.
Work on `CC1=C(/C=C/C(=O)O)C(C)(C)CCC1` yielded an inhibition of 13.1%.
`CC1=C(/C=C/C(C)=C/C=C/C(C)=C/C(=O)O)C(C)(C)CCC1` showed an inhibition of 15.6%.
With `C/C(=N\NC(=O)c1cccc([N+](=O)[O-])c1)c1ccncc1` the inhibition was 8.18%.
`CC(/C=C/c1ccc2c(c1)OCO2)=N\NC(=O)c1cccc([N+](=O)[O-])c1` showed an inhibition of 68.6%.
In the case of `COc1cc(NC(=O)CN2CCN(c3ccccc3)CC2)c(C)cc1[N+](=O)[O-]`, the inhibition is reported as -14%.
`O=C1C(c2ccccc2)=C(N2CC2)c2ccccc21` showed an inhibition of 15.4%.
In the case of `Nc1c(C(=O)c2ccccc2)sc2c1c(=O)[nH]c(=O)n2-c1ccccc1`, the inhibition is reported as 6.25%.
With `CCOC(=O)c1nn(-c2cccc(Cl)c2)c2nc(Nc3ccccc3)cc(=O)n12` the inhibition was 63.6%.
`CCOC(=O)c1nn(-c2ccc(F)cc2)c2nc(Nc3ccccc3)cc(=O)n12` gave an inhibition of 75.5%.
In the case of `Cc1cc(C(=O)N2CCCC(N3CCN(c4ccccc4C)CC3)C2)n(C)n1` (configuration not stated), the inhibition is reported as 8.85%.
Compound `CCN1CCN(C2CC(=O)NC2=O)CC1` (configuration not stated) has an inhibition of -2.18%.
In the case of `Cc1ccc(NC(=O)C2CCN(C(=O)N3CCOc4ccccc43)CC2)cc1`, the inhibition is reported as 25.7%.
`Oc1ccc2ccccc2c1CN1CCCC1` gave an inhibition of 21.4%.
`Oc1ccc(Br)cc1CN1CCCCCCC1` showed an inhibition of 8.51%.
`O=C(NC1CCCCC1)C1CCCN(S(=O)(=O)c2cccc3cccnc23)C1` (configuration not stated) showed an inhibition of -8.57%.
For `CCOC(=O)c1cc(=O)cc(C(=O)OCC)o1`, the inhibition was -3.36%.
In the case of `CCOC(=O)c1cc(=O)c2c([N+](=O)[O-])ccc(OC)c2o1`, the inhibition is reported as -14.2%.
Compound `COc1cccc(C(=O)NCC(=O)NCc2cc(=O)n(C)c(=O)n2C)c1OC` has an inhibition of -9.9%.
For `O=C1CNC(=S)N1C1CCCCCC1`, the inhibition was 0.27%.
For `O=C(CCN1C(=O)S/C(=C\c2ccc(F)cc2)C1=O)Nc1ccc(O)cc1C(=O)O`, the inhibition was 24.1%.
In the case of `O=C(CCN1C(=O)S/C(=C/c2ccc(F)cc2)C1=O)Nc1ccc(O)c(C(=O)O)c1`, the inhibition is reported as -1.86%.
For `CCCn1c(=O)c2ccccc2n2c(SCc3nnc(-c4ccccc4Br)o3)nnc12`, the inhibition was -5.68%.
Compound `COC(=O)c1ccn(-c2nc(-c3ccco3)cc(C(F)(F)F)n2)n1` has an inhibition of -17.4%.
`O=C(COc1ccccc1Cl)c1ccc2c(c1)CCCC2` showed an inhibition of 38.7%.
Work on `Cc1ccc(CCC(=O)Nc2ccc(Cl)cc2)o1` yielded an inhibition of 79.5%.
With `Cc1cccc(NC(=O)CCc2ccc(C)o2)c1` the inhibition was 25.7%.
Work on `Cc1ccc(CCC(=O)Nc2ccc([N+](=O)[O-])cc2Cl)o1` yielded an inhibition of 75.5%.
In the case of `Cc1ccc(CCC(=O)Nc2ccc(N(C)C)cc2)o1`, the inhibition is reported as 39.5%.
`Cc1ccc(C)c(NC(=O)CCc2ccc(C)o2)c1` showed an inhibition of 79.3%.
In the case of `Cc1ccc(NC(=O)CCc2ccc(C)o2)c(C)c1`, the inhibition is reported as 68.3%.
With `Cc1cccn2c(=O)c3cc(S(=O)(=O)c4ccccc4)c(=N)n(Cc4cccnc4)c3nc12` the inhibition was -4.09%.
Work on `Cc1ccc(C(=O)N2CCC(C(=O)Nc3cccc([N+](=O)[O-])c3)CC2)cc1` yielded an inhibition of 28.6%.
Work on `Cc1ccccc1NC(=O)Cn1nc(C(=O)O)c2ccccc2c1=O` yielded an inhibition of -3.67%.
`Cc1ccc(C)c(-n2c(-c3csc(C)c3)n[nH]c2=S)c1` gave an inhibition of 11.6%.
Work on `CCCC(=O)Nc1ccc(C2C(=O)c3ccccc3C2=O)cc1` yielded an inhibition of -4.62%.
For `O=C(Nc1ccc(N2CCN(C(=O)c3ccccc3)CC2)cc1)c1ccc2c(c1)OCO2`, the inhibition was 13.6%.
With `CCOC(=O)N1CCC(NS(=O)(=O)c2cc3c(cc2C)NC(=O)CO3)CC1` the inhibition was 8.95%.
For `CCOC(=O)N1CCC(NC(=O)CN(C)S(=O)(=O)c2cc3c(cc2Cl)NC(=O)CO3)CC1`, the inhibition was 31.8%.
`O=C1NCC(O)=C1C=NCCO` gave an inhibition of -6.04%.
In the case of `Oc1ccccc1N=Cc1ccc[nH]1`, the inhibition is reported as 72.2%.
Work on `CCOc1ccc(NC(=O)CSc2nc(-c3cccs3)cc(C(F)(F)F)n2)c([N+](=O)[O-])c1` yielded an inhibition of 7.92%.
With `CCN(CC)C(=O)CSc1nc2c(c(-c3cccnc3)c1C#N)CCCC2` the inhibition was 24%.
Work on `CN(c1ccccc1)S(=O)(=O)c1ccc(C(=O)OCC(=O)NCc2ccco2)cc1` yielded an inhibition of 18.2%.
With `Nc1nonc1C(=O)N/N=C/c1ccc(-c2cccc([N+](=O)[O-])c2)o1` the inhibition was -4.42%.
With `O=C(N/N=C/c1ccc([N+](=O)[O-])cc1)c1cc2ccccc2o1` the inhibition was 6.74%.
`Nc1nonc1C(=O)N/N=C/c1ccc(Br)o1` gave an inhibition of -9.49%.
`O=C(N/N=C/c1cccc([N+](=O)[O-])c1)c1cc2ccccc2o1` showed an inhibition of 21.7%.
`O=C(N/N=C/c1ccc([N+](=O)[O-])cc1)c1ccc(NS(=O)(=O)c2cccs2)cc1` showed an inhibition of 17.2%.
Work on `Cc1ccc(/C=N/NC(=O)c2cc(C)oc2C)o1` yielded an inhibition of 3.1%.
Work on `Cc1cc(C(=O)N/N=C/c2ccc([N+](=O)[O-])cc2)c(C)o1` yielded an inhibition of -13.2%.
`O=C(N/N=C/c1ccc([N+](=O)[O-])o1)c1ccccc1NS(=O)(=O)c1cccs1` showed an inhibition of 48%.
Work on `O=S(=O)(Nc1nc2ccccc2nc1Cl)c1ccc2ccccc2c1` yielded an inhibition of 47.8%.
`Cc1ccc(NC(=O)COC(=O)C2CCN(c3ccc(C(F)(F)F)cn3)CC2)cc1C` showed an inhibition of 14.8%.
`N#Cc1nc(N2CCCCC2)nc(N2CCOCC2)n1` gave an inhibition of 13.1%.
Work on `C=CCn1c(CNC(=O)c2ccco2)nnc1SCC(=O)c1ccccc1` yielded an inhibition of 12.6%.
